SMILES strings stand for the structures. About 2,400 (1.1%) of roughly 220,000 compounds were called active. This excerpt belongs to a sample that is enriched for actives. A number with no mark means an inactive call.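 How the source made its calls: active means inhibition above a per-campaign cutoff, the mean inhibition of all tested compounds plus 3 SD (cut at about 27% in these data); inactive means the rest.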

This assay is described as follows: growth loss in parental Ba/F3 cells – cell-based, murine pro-B, CellTiter-Glo luminescence, counter-screen for JAK2V617F inhibitor project (AID 1486).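 Further: 0% = DMSO wells and 100% = JAK Inhibitor I control wells.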 Conditions: Ba/F3 parental viability, CellTiter-Glo ATP luminescence; at 5.6 µM; stronger effect = higher value. A general note: Cellular ATP, detected with luciferase, serves as a proxy for viable cell number.
In general, inhibition refers to the relative decrease from the control value, in per cent. With `Cc1cc(Nc2ccc(Cl)cc2)nc(N2CCOCC2)n1`, the inhibition is -1.08%.
Next, `CC1CCN(C(=O)c2ccc(S(=O)(=O)Cc3cc(F)ccc3F)c([N+](=O)[O-])c2)CC1`: 2.51%.
The value for `COc1ccc(-c2csc(-c3cccs3)n2)cc1OC` was 6.08%; that for `Cc1cc(Cl)ccc1C(=O)C1CCCN(C(=O)CCN2CCCO2)C1` (configuration not stated) was 0.61%.
In the case of `CCCOc1ccc(NC(=O)C2OC3OC(C)(C)OC3C3OC(C)(C)OC23)cc1` (configuration not stated), the inhibition is 4.19%.
Next, `COc1ccc(NS(=O)(=O)c2ccc(NC(C)=O)cc2)cc1OC`: 36.4% (active).
As to `COc1ccc(NS(=O)(=O)c2ccc(NC(=O)c3ccc(N(C)S(C)(=O)=O)cc3)cc2)cc1`, the inhibition is 5.44%.
In the case of `Cc1cc(NC(=O)CSc2nc3cc(Cl)ccc3c(=O)n2Cc2ccco2)no1`, the inhibition was 8.02%.
For the molecule `COC(=O)c1cccc(NS(C)(=O)=O)c1`, the inhibition was -2.38%.
For the molecule `COc1cc(/C=C2/C(=O)ON=C2C)ccc1OCc1ccccc1F`, the inhibition is 5.96%.
On to `O=C(c1cccnc1)N(c1cc2sc(=O)oc2c2ccccc12)S(=O)(=O)c1ccccc1`, for which the inhibition was 12.4%.
For `CCCCNc1nc2c(c(=O)n(C)c(=O)n2C)n1Cc1cccc(OC)c1`, the inhibition was 48.4% (active).
As to `CCN1/C(=C/C(=S)Nc2ccccc2)Sc2ccccc21`, the inhibition is 0.08%.
For the molecule `Cc1ccc(C)c(NC(=O)c2ccc(OC(=O)c3ccco3)cc2)c1`, the inhibition was 5.55%.
Next, `COc1ccc(C(=O)C[n+]2ccc(C)cc2)cc1`: 2.06%; `Cc1ccc(/C=N/NC(=S)NC2CCCCC2)o1`: -7.43%.
The value for `COc1ccc(C(=O)NC(=S)Nc2ccc(N3CCCC3)cc2)cc1OC` was 3.89%.
Next, `NS(=O)(=O)c1ccc(NC(=S)NC(=O)c2cccc(Br)c2)cc1`: 7.4%.
With `CN(Cc1ccccc1)C(=O)CCc1ccccc1`, the inhibition was 1.56%.
The value for `Cc1ccc(N=C2NC(=O)c3cccc([N+](=O)[O-])c32)cc1` was 2.95%.
Next, `COCCCNC(=O)/C=C/c1ccc(OCc2c(F)cccc2Cl)cc1`: 2.28%; `COc1cccc(C(=O)Nc2ccc(N3CCCC3)cc2)c1`: 45.8% (active).
Regarding `CCc1ccc(NC(=O)N2CCN(c3ccccc3)CC2)cc1`, the inhibition was 1.4%.
Take `COc1ccccc1N1CC(C(=O)Nc2ccc(S(=O)(=O)N3CCOCC3)cc2)CC1=O` (configuration not stated): the inhibition was 2.78%.
The value for `Cc1ccc2nc(Nc3ccccc3O)nc(-c3ccccc3)c2c1` was 2.87%; that for `O=C(Nc1ccc(CSc2ccccc2)cc1)c1ccc(CN2CCOCC2)cc1` was 6.68%; that for `NS(=O)(=O)c1ccc(CNC(=O)c2cnccn2)cc1` was -6.36%.
The value for `COc1ccc(-c2cc(C(F)(F)F)nc(S(C)(=O)=O)n2)cc1OC` was 32.3% (active).
The value for `CCN1CCN(C(c2cccnc2)c2cc(Cl)c3cccnc3c2O)CC1` (configuration not stated) was 4.4%; that for `CCOC(=O)CN1C(=O)N[C@@H](c2ccc(Br)cc2)C(C(C)=O)=C1C` was 3.53%.
Consider `O=C(Nc1cc(N2CCOCC2)ncn1)NC1(C(F)(F)F)Oc2ccc(Cl)cc2O1` (configuration not stated), for which the inhibition was 42.3% (active).
The value for `CC1(C)CC(=O)C(C=NCCC2=CCCCC2)=C(O)C1` was 6.01%; that for `Cc1ccc(CNC(=O)CCNC(=O)Cn2ccc3ccccc3c2=O)cc1` was 8.67%; that for `Cc1cc(C)nc(S/C=C/C(=O)c2ccccc2)n1` was 6.81%.
In the case of `CCCCCc1ccc(-c2ccc(C(=O)O)cc2)nc1`, the inhibition was 6.06%.
The value for `O=c1[nH]c2cccnc2n(CCNc2ncc(C(F)(F)F)cc2Cl)c1=O` was 3.7%; that for `O=C1N/C(=C/c2cccn2-c2ccccc2)C(=O)N1c1cccc(Cl)c1` was 52.5% (active).
Regarding `c1ccc(-n2ncc3c2ncn2c(C4CCCCC4)nnc32)cc1`, the inhibition was 97.5% (active).
On to `CCc1cc(CNC(=O)CC2C(=O)NCCN2Cc2ccccc2C(F)(F)F)on1` (configuration not stated), for which the inhibition is 2.77%.
The value for `CC(O)C(NS(=O)(=O)c1ccc(Cl)cc1)C(=O)OCc1cc([N+](=O)[O-])cc2c1OCOC2` (configuration not stated) was 4.65%.
As to `Cc1c(C(=O)Nc2cccc(Cl)c2)cn2c(nc3ccccc32)c1C#N`, the inhibition was 2.67%.
Next, `O=S(=O)(c1ccc(Br)cc1)n1ccc2ccccc21`: 36.7% (active); `N=C1/C(=C/c2cccn2-c2cccc([N+](=O)[O-])c2)C(=O)N=C2SC=CN12`: 3.29%; `CC1(C)C=C2[C@H]3CC[C@@H]4[C@@]5(C)CCC(=O)C(C)(C)[C@@H]5CC[C@@]4(C)[C@]3(C)CC[C@@]2(C(=O)O)CC1`: 4.85%.
The value for `COc1ccccc1-c1c(C#N)c(N)nc2c1CCC2` was 0.32%; that for `O=C(NCc1ccccc1Cl)C1CCCO1` (configuration not stated) was 4.65%.
As to `COc1ccc(C(=O)CN(C(=O)c2ccc(Cl)cc2)N2C(=O)c3ccccc3C2=O)cc1`, the inhibition was -0.72%.
The value for `COc1ccc(-n2nnnc2SCC(=O)NCc2cccs2)cc1` was 7.65%.
The value for `CCOC(=O)N1CCN(C(c2cccnc2)c2ccc3cccnc3c2O)CC1` (configuration not stated) was 35.8% (active); that for `CCOc1cccc(NC(=O)Cn2nc(-c3ccc4c(c3)OCCO4)ccc2=O)c1` was 1.09%; that for `Cc1nc2ccccc2nc(=O)c1NNc1ccc([N+](=O)[O-])cc1` was 4.24%.
The value for `Cc1nn(-c2ccccc2)c(-n2cccc2)c1C(=O)O` was 7.83%.
As for `COc1ccc(NS(=O)(=O)c2ccc(Oc3c(C#N)cccc3C#N)cc2)cc1`, the inhibition was 42% (active).
With `Cc1ccc(-c2cc(=O)c3ccc(F)cc3[nH]2)cc1`, the inhibition was 0.37%.
In the case of `COc1ccc(Cl)cc1CSc1ncn[nH]1`, the inhibition was -3.75%.
The value for `CCOc1cccc(-n2nnnc2-c2ccc(OC)cc2)c1` was 56.8% (active); that for `C/C(=N\N1CCN(Cc2ccc(C)cc2)CC1)c1ccco1` was 3.54%.
Regarding `CCOc1ccccc1C(=O)NCc1ccco1`, the inhibition is 4.63%.
The value for `CC1(C)CCSC(/C=C/c2ccccc2)=N1` was -2.99%; that for `CC(C)(C)C(=O)OCc1nc(-c2ccc(O)c(O)c2)cs1` was 55.4% (active).
In the case of `CC1(C)CC(=O)C/C(=N\NC(=O)c2cccs2)C1`, the inhibition is 8.84%.
`Nc1ccc(N=Nc2ccccc2Cl)c(N)n1`: the inhibition is -6.75%.
